From PubChem BioAssay (NCI) come the findings set out here.

Compounds without any hit were thinned out: in the full panel of roughly 83,000, 20% have a hit.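 Compound tested at a single concentration for 48 hours in 96-well plates; a percent growth value below 10 was scored as active.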 A number with no mark means an inactive call. Activity calls are given as the source filed them.

Experiment in all cases: NCI-60 one-dose screen, 48 h (100 = growth as untreated, 0 = no growth, -100 = all killed)
Common to all, as to settings: 10 µM

Test [1] concerns NCI-H23 lung.
The subject of test [2] is NCI-H226 lung.
In test [3] the test system is NCI-H322M lung.
Test [4] relates to HOP-62 NSCLC.
Test [5] has as its system NCI-H460 lung.
Test [6] has as its system HOP-92 NSCLC.
In test [7] the test system is NCI-H522 lung.
Test [8] deals with A549/ATCC NSCLC.
For test [9], the system named is 786-0 renal.
In test [10] the test system is COLO 205 colon.

On to `C=C1CCC2C3(C)COC(c4cccc(F)c4)OC3CCC2(C)C1CC(O)C1=CCOC1=O` (stereo not given), for which the growth is 82.9% in [1]; 73.1% in test [2]; 90.4% in test [3]; 88.7% in [4]; 82.2% in [5]; 76.4% in [6]. Besides, the growth is 23.9% in test [7], 80.3% in test [8], 41.1% in test [9] and 60.7% in test [10].

`COc1cc(/C=C/C(=O)c2ccc(C(F)(F)F)cc2)ccc1Oc1nc(Nc2ccc(F)cc2)nc(N(C)C)n1`: the growth in [1] is 64.6%; in test [2] it was 71.7%; in [3], 82.8%; in test [4], 102%; in test [5], 82.7%; in [6], 81.5%. The growth was 76.7% in test [7], 78.7% in test [8], 71.8% in test [9] and 134% in test [10].

Regarding `CN(CCF)c1ccc(/C=C/C(=O)c2ccc(N)cc2O)cc1`, the growth was 93.2% in [1]; 93.8% in [2]; 78.8% in [3]; 106% in test [4]; 71.9% in [5]; 94% in test [6]. Further, the growth was 67.5% in [7], 68.8% in [8], 90.5% in test [9] and 111% in test [10].

In the case of `COc1ccc(C(C)=C(c2ccc(OCCCN(C)C)cc2)c2ccc(OCCCN(C)C)cc2)cc1`, the growth was -95.6% (active) in [1]; -82.2% (active) in test [2]; -97.1% (active) in test [3]; -92.2% (active) in test [4]; -44.2% (active) in test [5]; -74.5% (active) in [6]. In addition, the growth in [7] is -92.7% (active); in [8] it was -92.5% (active); in test [9] it was -82.6% (active); in [10], -90.2% (active).

As for `O=c1[nH]c2ccc(Cl)cc2cc1CSc1ccc(Nc2nccc(-c3ccc(Cl)cc3)n2)cc1`, the growth in test [1] is 62.1%; in test [2], 66%; in test [3] it was 90.8%; in [4] it was 93.8%; in [5] it was -27.6% (active); in test [6] it was 82.1%. Besides, the growth in test [7] was 33.3%; in test [8], -41.8% (active); in test [9] it was 75.2%; in test [10], 4.59% (active).

Regarding `C/C(=N\N=C\c1ccc(Cl)c([N+](=O)[O-])c1)c1ccc2c(c1)Nc1ccccc1S2`, the growth was 18.2% in test [1]; -25.2% (active) in [2]; 50% in [3]; 47.5% in test [4]; 1.22% (active) in test [5]; 32.6% in [6]. In addition, the growth in test [7] is 33.2%; in [8], 60.2%; in test [9], 52.1%; in test [10], 32.1%.

For the compound `Clc1cccc(N/N=C/c2c[nH]c3ccccc23)n1`, the growth was 57.3% in test [1]; 50.7% in test [2]; 65.9% in test [3]; 46.9% in [4]; 28.9% in [5]; -10.8% (active) in test [6]. The growth in test [7] is 16.1%; in test [8] it was 56.4%; in test [9] it was 13.7%; in test [10] it was 37.2%.

In the case of `Cc1noc2c(Cc3ccc([N+](=O)[O-])cc3)nn(CC(=O)N/N=C/c3ccc(Br)cc3)c(=O)c12`, the growth in test [1] is 87.7%; in [2] it was 67.7%; in test [3], 104%; in test [4], 72.4%; in test [5] it was 81.5%; in test [6] it was 50.6%. Also, the growth is 98.6% in [7], 65.1% in [8], 4.46% (active) in test [9] and 119% in test [10].

`COc1ccc(-c2cc(-c3cc(C(=O)c4ccccc4)n4ccc(C)cc34)nc(N)c2C#N)cc1`: the growth is 55% in test [1]; 36.4% in test [2]; 83.7% in [3]; 29.7% in [4]; 44.5% in test [5]; -7.39% (active) in [6]. The growth in test [7] was 71.5%; in test [8], 79.9%; in test [9] it was 13.5%; in [10], 73%.

Take `COc1ccc(-c2cc(-c3cc(C(=O)c4ccc(Br)cc4)n4ccc(C)cc34)nc(N)c2C#N)cc1`: the growth in test [1] was 63.1%; in test [2], 60.4%; in [3], 93.6%; in [4], 95.1%; in test [5], 84.7%; in test [6] it was 87.5%. In addition, the growth in [7] is 89.9%; in test [8] it was 93.2%; in test [9], 56.9%; in test [10] it was 67.2%.

Turning to `CCOP(=O)(OCC)O[C@H]1CC[C@]2(C)[C@H]3CC[C@@H]4[C@@H]([C@](C)(O)CCC=C(C)C)CC[C@@]4(C)[C@]3(C)CC[C@H]2C1(C)C`, the growth in test [1] is 15.4%; in [2], 20.9%; in test [3] it was 74.1%; in [4], 57.3%; in test [5], 11.2%; in test [6] it was 2.88% (active). Further, the growth in test [7] was 1.32% (active); in test [8], 22.1%; in test [9] it was 23.3%; in test [10], -33% (active).

Take `COc1cc(NC(=O)CSc2nnc(-c3ccc4nc(-c5ccc(Cl)cc5)[nH]c4c3)o2)cc(OC)c1OC`: the growth in [1] was 40.3%; in [2], 38.7%; in test [3], 90.8%; in test [4] it was 89.7%; in test [5] it was 67.2%; in test [6], 128%. Besides, the growth was 45.1% in test [7], 90.4% in test [8], 78.3% in [9] and 82.4% in test [10].

As to `Cc1ccc2nc(-c3ccc(-c4nnc(SCC(=O)Nc5ccc(Br)cc5)o4)cc3)[nH]c2c1`, the growth in test [1] is 50.3%; in test [2], 62.1%; in test [3], 80.7%; in test [4] it was 72.9%; in test [5], 14.4%; in test [6], 91.9%. The growth in test [7] was 62.6%; in test [8], 89.5%; in [9], 84.6%; in [10], 87.3%.

Take `Cn1cc(/C=N/Nc2cccc(Cl)n2)c2ccccc21`: the growth was 69.2% in [1]; 68.9% in [2]; 89.9% in test [3]; 75.8% in test [4]; 63.8% in [5]; 42.8% in test [6]. For the same compound, the growth in test [7] was 74.3%; in test [8] it was 76%; in test [9] it was 63.7%; in test [10], 67.7%.

In the case of `CCN(CC)CCOc1ccc(C(=C(C)c2ccccc2)c2ccc(OCCN(CC)CC)cc2)cc1`, the growth in [1] is 19.9%; in test [2], 71%; in test [3], 31.1%; in test [4] it was -44.3% (active); in test [5], 4.41% (active); in [6], -21.3% (active). Besides, the growth in test [7] was 3.11% (active); in test [8], 15.2%; in [9] it was -51.6% (active); in [10], -88.2% (active).

For `CC(=O)c1cc(C(=O)c2ccc3c(c2)NC(=O)CO3)n2ccc3ccccc3c12`, the growth was 58.3% in [1]; 62.3% in [2]; 87.8% in test [3]; 74.1% in [4]; 63.8% in test [5]; 97.7% in [6]. Moreover, the growth was 71.6% in [7], 29.8% in [8], 51.7% in test [9] and 91.9% in test [10].

As for `CO[C@@H]1CSSC1Cn1nc(-c2ccc(Oc3ccccc3)cc2)c2c(N)ncnc21` (stereo not given in full), the growth in [1] is 46.4%; in test [2], 31.1%; in test [3], 63%; in [4] it was 86.4%; in [5], 16.5%; in test [6] it was 35.9%. Moreover, the growth is 1.33% (active) in test [7], 35.7% in [8], 45.3% in [9] and 52% in [10].

For `O=c1[nH]n(C(=S)N/N=C/c2ccc(F)cc2)c(=O)c2ccccc12`, the growth in [1] is 75.3%; in [2], 71.9%; in test [3] it was 83.9%; in test [4], 80.3%; in test [5], 55.9%; in [6], 77%. The growth in test [7] was 70%; in test [8], 82.4%; in test [9] it was 76.5%; in test [10], 105%.

As to `OCCCNc1oc(-c2ccccc2)nc1[P+](c1ccccc1)(c1ccccc1)c1ccccc1`, the growth in test [1] was -1.07% (active); in [2], -5.46% (active); in [3], 31.9%; in test [4] it was 17.9%; in [5] it was 3.97% (active); in [6] it was -24.1% (active). In addition, the growth is 2.08% (active) in [7], 29.6% in test [8], 11.2% in test [9] and -52.3% (active) in test [10].

In the case of `O=C1Nc2ccc(F)cc2/C1=C/c1cccc(OCc2ccccc2)c1`, the growth in test [1] was 24.8%; in test [2], 35.3%; in test [3] it was 47.6%; in test [4], 48.4%; in [5], 7.06% (active); in test [6], 18.8%. The growth in test [7] was 5.02% (active); in test [8], 41.8%; in test [9], 33.7%; in test [10], 34.1%.

`CC1=C(c2cc(-c3ccc(Cl)cc3)c(C#N)c(N)n2)C(c2ccccc2)NC(=S)N1` (stereo not given): the growth is 76.1% in test [1]; 64.4% in test [2]; 96.4% in test [3]; 81.3% in test [4]; 82.6% in [5]; 105% in test [6]. Further, the growth in test [7] was 49.4%; in [8] it was 90.1%; in test [9], 67%; in test [10] it was 80.5%.

As for `CC(C)C1=C[C@@]23CC[C@@H]4[C@](C)(CCC[C@]4(C)C(=O)NCc4ccccc4)[C@H]2C[C@@H]1[C@H]1C(=O)OC(=O)[C@H]13`, the growth in test [1] was 23%; in test [2], 76.1%; in test [3] it was 102%; in [4], 57.2%; in test [5], 17.6%; in test [6], 64.7%. Besides, the growth in test [7] is 17%; in [8], 33.7%; in test [9], 70.5%; in test [10] it was 79.6%.

On to `O=C(CSc1ccc(-c2ccc(Cl)cc2)nn1)Nc1ccc(Cl)c(C(F)(F)F)c1`, for which the growth in test [1] is 73.6%; in test [2], 76.1%; in [3] it was 89.1%; in test [4], 57.4%; in test [5] it was 98.6%; in test [6], 75.8%. Moreover, the growth in test [7] is 55.1%; in [8] it was 70.5%; in [9], 80.6%; in test [10] it was 74.8%.

For the compound `CCCCCc1ccc(S(=O)(=O)N(C(C)=O)c2cc(-c3csc(N(C)C(C)=O)n3)ccc2N2CCN(C)CC2)cc1`, the growth in test [1] is 43.6%; in [2] it was 72.2%; in test [3], 55.8%; in test [4], 51.6%; in test [5], -41.6% (active); in test [6], -2.86% (active). The growth in test [7] is 55.5%; in [8], 40.1%; in test [9] it was -16.2% (active); in test [10] it was -71.6% (active).

For `CC(=O)NNc1ccc2nnc(-c3ccc(Br)cc3)n2n1`, the growth in [1] was 91.5%; in [2], 87.8%; in [3], 107%; in [4], 82.5%; in test [5], 106%; in test [6], 103%. For the same compound, the growth in test [7] was 85.3%; in test [8] it was 95.9%; in test [9], 86.3%; in [10], 109%.

In the case of `COc1cc(/C=C/C(=O)c2ccc(F)cc2)ccc1Oc1nc(Nc2ccc(F)cc2)nc(N(C)C)n1`, the growth in [1] is 66.8%; in test [2] it was 53.7%; in [3] it was 79.1%; in test [4], 93.5%; in [5], 69.6%; in test [6] it was 65.6%. Also, the growth in test [7] is 62.3%; in [8], 74.1%; in test [9] it was 71%; in test [10] it was 118%.
